CD40 NFkB inh = CD40 pathway inhibition in BL2 cells; AID 1053188; BL2 NF-kB luciferase reporter, CD40L-induced, 4 h; inhibition, % at 10 µM; 0.94% of 83,000 active;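 active means mean inhibition of at least 50% with a set share of replicates also reaching that level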;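 further: 0% = neutral control wells and 100% = IKK inhibitor VII at 50 µM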
* hit, by the source's call; + = active, no number; [ ] = another dose, or the depositor's remark. This excerpt belongs to a sample that is enriched for hits.

SMILES | CD40 NFkB inh
CC(=O)N1[C@H](CO)[C@H](c2ccccc2)[C@H]1CNC(=O)CN1CCOCC1 | 13.0[25 µM]
CCCNC(=O)N1[C@H](C#N)[C@@H](c2ccc(-c3ccc(C(=O)N(C)C)cc3)cc2)[C@@H]1CO | -25.7[25 µM]
CN(C)C(=O)c1cccc(-c2ccc(C3[C@@H]4CN(S(=O)(=O)Cc5ccccc5)C[C@H]3N4)cc2)c1 (some centres undefined) | -18.3
COc1ccc(NC(=O)N(C)C[C@@H]2OCc3ccccc3-c3c(n(C)c4ccccc34)C(=O)N([C@H](C)CO)C[C@@H]2C)cc1 | 3.9
c1ccc(-c2noc(-c3ccco3)n2)nc1 | -70.6
COc1cc(C(=O)OC2CCN(C)CC2)cc(OC)c1OC | 15.6
O=C(C[C@@H]1CC[C@H]2[C@@H](COC[C@@H](O)CN2S(=O)(=O)c2cccc(Cl)c2)O1)N1CCOCC1 | 2.3[25 µM]
COC(=O)c1nn(-c2ccccc2)c(-c2ccccc2)c1C(=O)c1ccccc1 | 7.4
COC(=O)c1ccc(CSc2nnnn2-c2ccccc2)o1 | -9.3
CC(=O)N(C)C[C@H]1Oc2ccc(N(S(C)(=O)=O)S(C)(=O)=O)cc2C(=O)N(C)C[C@@H]1C | 18.4
CCCNC(=O)N1[C@H](CO)[C@@H](c2ccc(C3=CCCCC3)cc2)[C@@H]1C#N | 1.1[25 µM]
CCN1/C(=C/c2sc(-c3ccccc3C)c[n+]2C)Sc2ccccc21 | 68.2*
Cc1ccc(S(=O)(=O)CS(=O)(=O)c2ccc(C)cc2)cc1 | 1.6
Cc1cc(C(N)=O)c2ccccc2n1 | 5.4
CC(=NNc1nc2ccccc2o1)c1ncccn1 | 79.6*
COc1cccc(Nc2nc(-c3ccc4c(c3)OCCO4)cs2)c1 | -94.4
C[C@@H]1CN([C@H](C)CO)C(=O)c2cc(C#Cc3ccccc3)cnc2O[C@H]1CN(C)C(=O)c1ccccc1 | -2.4[25 µM]
COc1ccccc1NC(c1cccnc1)c1ccc2cccnc2c1O (centres undefined) | 49.1*
Cc1ccc(-c2cnc3c(c2)C(=O)N([C@@H](C)CO)C[C@H](C)[C@H](CN(C)C(=O)CN(C)C)O3)cc1 | -14.4[25 µM]
c1ccc(CN2CCN(c3nc(-c4ccccn4)nc4ccccc34)CC2)cc1 | -18.2
C[C@H]1CN([C@@H](C)CO)C(=O)c2ccccc2-c2ccccc2CO[C@H]1CN(C)C(=O)c1cc(Cl)cc(Cl)c1 | -7.1[25 µM]
COc1ccc(-c2ccc(C3[C@H]4CNC[C@@H]3N4C(=O)Nc3ccc4c(c3)OCO4)cc2)cc1 (some centres undefined) | -34.2
C[C@@H]1CN([C@@H](C)CO)C(=O)c2cccc(NS(=O)(=O)c3ccc(Cl)cc3)c2O[C@@H]1CN(C)Cc1ccc(C(=O)Nc2ccccc2N)cc1 | +[25 µM]
O=C1[C@H](Cc2ccc(C(F)(F)F)cc2)CCn2nncc2COC[C@H]2CCCCN12 | 1.9[25 µM]
CCOC(=O)C1CCN(Cc2ccc(O)c3ncccc23)CC1 | 103.2*
SMILES | CD40 NFkB inh
Cc1cc(Sc2nnc(/N=C/N(C)C)s2)c2ccccc2n1 | 83.6*
c1ccc(-c2noc(C3CCC3)n2)nc1 | 2.3
COc1cc(C(=O)CCN2CCC(c3ccccc3)C2)cc(OC)c1OC (centres undefined) | 44.7*
CCCN(C)C[C@H]1OCc2cn(nn2)CCCC(=O)N([C@H](C)CO)C[C@H]1C | -9.6[25 µM]
N#C[C@H]1[C@H](c2ccc(C#CC3CCCC3)cc2)[C@H](CO)N1C(=O)Nc1ccc(F)cc1 | 10.2
CC(C)[C@H](N)C(=O)N[C@H]1CCC2C3CC=C4C[C@@H](O)CC[C@]4(C)C3CC[C@@]21C (some centres undefined) | 71.0*
COc1cc2c(cc1OC)C(=O)CCS2 | 7.4
O=C(Cc1ccccn1)N1CC(=O)N2[C@H](C1)[C@@H](c1ccc(C#CC3CCCC3)cc1)[C@@H]2CO | -10.7
COc1ccccc1NC(=O)N1[C@@H]2CNC[C@H]1[C@@H]2c1ccc(-c2ccc(C#N)cc2)cc1 | -16.5
CN1C(=O)c2cc(NC(=O)c3ccc(F)cc3)ccc2OC[C@H]2O[C@@H](CC(=O)NCC3CCCCC3)CC[C@H]21 | -0.9
Cc1onc(-c2ccccc2)c1-c1nc2ccccc2c(=O)o1 | 56.1*
O=C(Cc1ccccn1)N1[C@H](CO)[C@H]2c3ccccc3NC[C@H]21 | 5.9[25 µM]
C[C@@H]1COCn2nncc2CC[C@H](Cc2cccc(Cl)c2)C(=O)N1 | -1.1[25 µM]
C[C@@H]1C[C@H](Nc2ccccc2)c2ccccc2N1C(=O)c1cccnc1 | 19.6*
C[C@H](CO)N1C[C@H](C)[C@@H](CN(C)Cc2ccc(C(F)(F)F)cc2)Oc2ccc(NS(=O)(=O)c3ccc(Cl)cc3)cc2CC1=O | 52.3*
COc1ccc(NC(=O)N2CCCCN3[C@H](CO)[C@@H](c4ccc(C#Cc5ccccn5)cc4)[C@H]3C2)cc1 | -11.8
Cc1cc(C(=O)N2CCC(C(=O)O)CC2)c(C)o1 | 0.4
COc1ccccc1NC(=O)N(C)C[C@H]1OCc2ccccc2-c2c(n(C)c3ccccc23)C(=O)N([C@H](C)CO)C[C@H]1C | 3.2
C[C@H]1CN([C@@H](C)CO)C(=O)c2ccccc2-c2ccccc2CO[C@H]1CN(C)C(=O)c1ccc(F)cc1 | 8.9[25 µM]
O=C(O)c1cccc2cccnc12 | 4.4
CN1c2ccc(-c3cccc(F)c3)cc2[C@H]2[C@H](CCN2C(=O)C2CCC2)[C@H]1CO | 37.7[25 µM]
COc1ccc2c3c(n(C)c2c1)[C@H](CO)NCC31CN(Cc2cc(-c3ccccc3)on2)C1 | 0.2
